Inconclusive results are not listed. A call without a number means that no potency is given here. Active and inactive are the calls of the source. The call rests on the fitted dose curve.
Assay: Primary qHTS for Huh7 cytotoxicity: counterscreen for inhibitors of MERS-S pseudotyped particle cell entry (AID 1479147)
Details: cell viability read-out; series mostly up to 57.1 µM

| Structure (SMILES) | Potency |
| --- | --- |
| CCCCCCCCCCCCCC[n+]1ccc(C)cc1 | inactive |
| Cc1cc(-n2c(=O)[nH]c(=O)n(C)c2=O)ccc1Oc1ccc(S(=O)(=O)C(F)(F)F)cc1 | inactive |
| CC1CCCC(O)CCCCCc2cc(O)cc(O)c2C(=O)O1 (configuration not stated) | inactive |
| COc1cc([C@@H]2c3cc4c(cc3[C@@H](O[C@@H]3O[C@@H]5CO[C@@H](C)O[C@H]5[C@H](O)[C@H]3O)[C@H]3COC(=O)[C@H]23)OCO4)cc(OC)c1OP(=O)(O)O | inactive |

Assay: Primary qHTS for inhibitors of MERS-S pseudo-typed particle cell entry (AID 1479149); further: nearly all actives have a fitted effect of over 60% in size; further: potency means the concentration at half of the fitted maximal effect
Details: MERS-S pseudotyped particle entry, luciferase; series mostly up to 57.1 µM

| Structure (SMILES) | Potency |
| --- | --- |
| Cc1cc(/C=C/c2ccc3cc(N(C)C)ccc3[n+]2C)c(C)n1-c1ccccc1 | 5.01 µM (active) |
| C/C(=C(\CCOC(=O)c1ccccc1)SS/C(CCOC(=O)c1ccccc1)=C(/C)N(C=O)Cc1cnc(C)nc1N)N(C=O)Cc1cnc(C)nc1N | inactive |
| CCC1OC(=O)C(C)C(OC2CC(C)(OC)C(O)C(C)O2)C(C)C(OC2OC(C)CC(N(C)C)C2O)C(C)(O)CC(C)C2NC(COCCOC)OC(C2C)C1(C)O (configuration not stated) | inactive |
| NC(=O)c1cccc2cn(-c3ccc(C4CCCNC4)cc3)nc12 (configuration not stated) | 25.1 µM (active) |
| CC1(C)[C@@H](O[C@H]2O[C@H](C(=O)O)[C@@H](O)[C@H](O)[C@H]2O[C@@H]2O[C@H](C(=O)O)[C@@H](O)[C@H](O)[C@H]2O)CC[C@]2(C)[C@H]3C(=O)C=C4[C@@H]5C[C@@](C)(C(=O)O)CC[C@]5(C)CC[C@@]4(C)[C@]3(C)CC[C@@H]12 | inactive |
| Clc1cc(Cl)c(OCC#CI)cc1Cl | inactive |
| CCCCC(=O)OCC(=O)[C@]1(O)Cc2c(O)c3c(c(O)c2[C@@H](O[C@H]2C[C@H](NC(=O)C(F)(F)F)[C@H](O)[C@H](C)O2)C1)C(=O)c1c(OC)cccc1C3=O | 14.1 µM (active) |
| CC[C@@H](C(=O)O)[C@@H]1O[C@@H]([C@@H](C)[C@H](O)[C@H](C)C(=O)[C@H](CC)[C@H]2O[C@]3(C=C[C@@H](O)[C@]4(CC[C@@](C)([C@H]5CC[C@](O)(CC)[C@H](C)O5)O4)O3)[C@H](C)C[C@@H]2C)[C@@H](C)C[C@@H]1C | 0.355 µM (active) |
| FC(F)(F)C(F)(F)C(F)(F)C(F)(F)C(F)(F)F | inactive |
| CC(C)N1CCN(c2ccc(OC[C@@H]3CO[C@@](Cn4cncn4)(c4ccc(Cl)cc4Cl)O3)cc2)CC1 | inactive |
| CC1=CC(=C(c2ccc(N)cc2)c2ccc(N)cc2)C=CC1=N | 7.08 µM (active) |
| CCN1/C(=C/C=C/C=C/c2sc3ccccc3[n+]2CC)Sc2ccccc21 | 11.2 µM (active) |
| C[C@H](Oc1cc(-c2cnn(C3CCNCC3)c2)cnc1N)c1c(Cl)ccc(F)c1Cl | 12.6 µM (active) |
| C=CC(=O)Nc1cc(Nc2nccc(-c3cn(C)c4ccccc34)n2)c(OC)cc1N(C)CCN(C)C | 31.6 µM (active) |

Assay: Primary qHTS for Vero E6 cytotoxicity: counterscreen for inhibitors of SARS-S pseudo-typed particle cell entry (AID 1479150); further: potency means the concentration at half of the fitted maximal effect
Details: cell viability; series mostly up to 57.1 µM

| Structure (SMILES) | Potency |
| --- | --- |
| COc1cc(N2CCC(N3CCN(C)CC3)CC2)ccc1Nc1ncc(Cl)c(Nc2ccccc2P(C)(C)=O)n1 | inactive |
| CCCCCCOc1ccc(C(=N)N(CCCC)CCCC)c2ccccc12 | 14.1 µM (active) |
| CCSc1ccc2c(c1)N(CCCN1CCN(C)CC1)c1ccccc1S2 | inactive |
| CCC1OC(=O)C(C)C(OC2CC(C)(OC)C(O)C(C)O2)C(C)C(OC2OC(C)CC(N(C)C)C2O)C(C)(O)CC(C)C2NC(COCCOC)OC(C2C)C1(C)O (configuration not stated) | inactive |
| COc1ccc2c(c1)N(C[C@H](C)CN(C)C)c1ccccc1S2 | inactive |
| Cc1[nH]c(/C=C2\C(=O)Nc3ccc(F)cc32)c(C)c1C(=O)NCCN1CCCC1 | inactive |
| NC(=O)c1cccc2cn(-c3ccc(C4CCCNC4)cc3)nc12 (configuration not stated) | inactive |
| CC1CCCC(O)CCCCCc2cc(O)cc(O)c2C(=O)O1 (configuration not stated) | inactive |
| Clc1ccc(CCCOCCCN2CCCCC2)cc1 | inactive |
| CC1(C)[C@@H](O[C@H]2O[C@H](C(=O)O)[C@@H](O)[C@H](O)[C@H]2O[C@@H]2O[C@H](C(=O)O)[C@@H](O)[C@H](O)[C@H]2O)CC[C@]2(C)[C@H]3C(=O)C=C4[C@@H]5C[C@@](C)(C(=O)O)CC[C@]5(C)CC[C@@]4(C)[C@]3(C)CC[C@@H]12 | inactive |
| CC(=O)Oc1cc(C)c(OC(C)=O)c2ccccc12 | inactive |
| CCCCC(=O)OCC(=O)[C@]1(O)Cc2c(O)c3c(c(O)c2[C@@H](O[C@H]2C[C@H](NC(=O)C(F)(F)F)[C@H](O)[C@H](C)O2)C1)C(=O)c1c(OC)cccc1C3=O | inactive |
| O=C(CCCN1CCC(n2c(=S)[nH]c3ccccc32)CC1)c1ccc(F)cc1 | inactive |
| CC[C@@H](C(=O)O)[C@@H]1O[C@@H]([C@@H](C)[C@H](O)[C@H](C)C(=O)[C@H](CC)[C@H]2O[C@]3(C=C[C@@H](O)[C@]4(CC[C@@](C)([C@H]5CC[C@](O)(CC)[C@H](C)O5)O4)O3)[C@H](C)C[C@@H]2C)[C@@H](C)C[C@@H]1C | inactive |
| O=C(OC[C@H]1O[C@@H](OC(=O)c2cc(O)c(O)c(OC(=O)c3cc(O)c(O)c(O)c3)c2)[C@H](OC(=O)c2cc(O)c(O)c(OC(=O)c3cc(O)c(O)c(O)c3)c2)[C@@H](OC(=O)c2cc(O)c(O)c(OC(=O)c3cc(O)c(O)c(O)c3)c2)[C@@H]1OC(=O)c1cc(O)c(O)c(OC(=O)c2cc(O)c(O)c(O)c2)c1)c1cc(O)c(O)c(OC(=O)c2cc(O)c(O)c(O)c2)c1 | inactive |
| CC(C)N1CCN(c2ccc(OC[C@@H]3CO[C@@](Cn4cncn4)(c4ccc(Cl)cc4Cl)O3)cc2)CC1 | inactive |
| C[C@](C#N)(COc1cc(C#N)ccc1C(F)(F)F)NC(=O)c1ccc(SC(F)(F)F)cc1 | inactive |
| C[C@H](Oc1cc(-c2cnn(C3CCNCC3)c2)cnc1N)c1c(Cl)ccc(F)c1Cl | inactive |
| CCCN1C[C@@H](NS(=O)(=O)N(CC)CC)C[C@@H]2Cc3c(O)cccc3C[C@H]21 | inactive |

Source: PubChem BioAssay (NCATS)
